Test [1] is described as follows: antimalarial activity against Dd2 strain (AID 2302;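 active = growth inhibition above 50% at the single 2 µM test dose, taken to imply half-maximal potency below 2 µM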;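 note: 0% = DMSO untreated growth and 100% = chloroquine plus artemisinin killed control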). The settings on record: P. falciparum Dd2 in RBCs, LDH growth readout, 72 h; at 2 µM; active compounds read high.
Test [2] can be described thus: human hepatoma cell viability loss – ATP luminescence, cytotoxicity control for P. falciparum antimalarial project, primary screen (AID 2303;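 active = inhibition above 50%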;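 note: 0% = DMSO wells and 100% = digitonin-killed cells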). The settings on record: HepG2 viability, 24-48 h, at 10 µM, active compounds read high.
Test [3] addresses L-lactate dehydrogenase (Plasmodium falciparum (isolate CDC / Honduras)) (UniProt Q27743). In words: PfLDH activity inhibition – cell lysate, 3D7 strain, counter-screen for P. falciparum growth inhibition project (AID 2304).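 Note: 0% = vehicle and 100% = reference inhibitor.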 The settings on record: P. falciparum 3D7 crude extract, LDH APAD/NBT absorbance; at 2 µM; active compounds read high. Background: The purpose of a counterscreen is to sort out artefacts and off-target activity.

The nature of test [4]: inhibition of 3D7 malaria parasite growth – strain 3D7 (AID 2306).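 Note: 0% = DMSO wells and 100% = chloroquine plus artemisinin control wells.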 To be noted: P. falciparum 3D7 erythrocytic growth, LDH absorbance, 72 h; at 2 µM; active compounds read high.
The target in test [5] is Calcium-dependent protein kinase 1 (Plasmodium falciparum (isolate 3D7)) (UniProt P62344). Put plainly: PfCDPK1 kinase inhibitors, biochemical, TCAMS library (AID 1159585; cut-off not given, nearly all actives have IC50 up to about 0.98 µM;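 note: inhibitors leave more ATP so luminescence rises with inhibition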). The settings on record: recombinant PfCDPK1, Kinase-Glo ATP depletion luminescence. Background: Kinase-Glo reads ATP consumption through a luciferase reaction.
Calcium-dependent protein kinase 1 (Plasmodium falciparum (isolate 3D7)), sequence (P62344 whole entry, looked up): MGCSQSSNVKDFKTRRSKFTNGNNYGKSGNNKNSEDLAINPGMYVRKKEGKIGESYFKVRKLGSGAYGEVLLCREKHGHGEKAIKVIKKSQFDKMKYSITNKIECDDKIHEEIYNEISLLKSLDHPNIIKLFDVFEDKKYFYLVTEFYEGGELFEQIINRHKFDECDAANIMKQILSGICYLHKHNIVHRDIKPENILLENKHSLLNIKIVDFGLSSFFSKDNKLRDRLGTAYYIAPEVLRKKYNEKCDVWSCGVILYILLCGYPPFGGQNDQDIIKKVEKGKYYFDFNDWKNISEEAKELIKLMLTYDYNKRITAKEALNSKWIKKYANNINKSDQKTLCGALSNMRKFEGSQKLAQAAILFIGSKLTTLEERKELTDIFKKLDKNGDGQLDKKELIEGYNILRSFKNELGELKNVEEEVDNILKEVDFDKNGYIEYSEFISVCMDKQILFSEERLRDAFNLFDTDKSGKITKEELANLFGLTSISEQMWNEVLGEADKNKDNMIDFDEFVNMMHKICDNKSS
Test [6] addresses Plasmodium falciparum protein kinase 6 (PK6, PF3D7_1337100) (UniProt Q8IDW1). In words: PfPK6 kinase inhibitors, biochemical, TCAMS library (AID 1159586). The settings on record: recombinant PfPK6, Kinase-Glo ATP depletion luminescence.
In test [7] the target is Protein kinase 7 (PK7), Plasmodium falciparum 3D7 (PF3D7_0213400) (UniProt Q7YTF7). Put plainly: inhibition of Plasmodium PK7 catalytic activity – biochemical, TCAMS antimalarial set, Kinase-Glo luminescence (AID 1159587). The settings on record: recombinant PfPK7, Kinase-Glo ATP depletion luminescence.
Protein kinase 7 (PK7), Plasmodium falciparum 3D7 (PF3D7_0213400), sequence (Q7YTF7 1-343): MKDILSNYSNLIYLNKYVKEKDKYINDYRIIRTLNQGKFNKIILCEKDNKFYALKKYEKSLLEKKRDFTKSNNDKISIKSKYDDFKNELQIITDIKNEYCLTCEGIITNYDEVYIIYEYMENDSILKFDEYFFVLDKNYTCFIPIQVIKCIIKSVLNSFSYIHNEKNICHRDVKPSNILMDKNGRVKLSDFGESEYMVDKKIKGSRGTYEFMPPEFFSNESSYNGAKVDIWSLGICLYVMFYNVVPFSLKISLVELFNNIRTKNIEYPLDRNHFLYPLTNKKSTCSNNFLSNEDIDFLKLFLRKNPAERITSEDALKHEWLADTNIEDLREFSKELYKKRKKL
Test [8] has as its target Calcium-dependent protein kinase 4 (Plasmodium falciparum (isolate 3D7)) (UniProt Q8IBS5). In words: PfCDPK4 kinase inhibitors, biochemical, TCAMS library (AID 1159588; cut-off not given, nearly all actives have IC50 up to about 0.91 µM). To be noted: recombinant PfCDPK4, Kinase-Glo ATP depletion luminescence.

Unmarked numbers belong to inactive results. For some of these results: Entries with a potency or affinity are not part of this list. Calls of active or inactive are those of the source. Unless noted, the rule behind the calls is not given here.

Calcium-dependent protein kinase 4 (Plasmodium falciparum (isolate 3D7)), sequence (Q8IBS5 whole entry, looked up): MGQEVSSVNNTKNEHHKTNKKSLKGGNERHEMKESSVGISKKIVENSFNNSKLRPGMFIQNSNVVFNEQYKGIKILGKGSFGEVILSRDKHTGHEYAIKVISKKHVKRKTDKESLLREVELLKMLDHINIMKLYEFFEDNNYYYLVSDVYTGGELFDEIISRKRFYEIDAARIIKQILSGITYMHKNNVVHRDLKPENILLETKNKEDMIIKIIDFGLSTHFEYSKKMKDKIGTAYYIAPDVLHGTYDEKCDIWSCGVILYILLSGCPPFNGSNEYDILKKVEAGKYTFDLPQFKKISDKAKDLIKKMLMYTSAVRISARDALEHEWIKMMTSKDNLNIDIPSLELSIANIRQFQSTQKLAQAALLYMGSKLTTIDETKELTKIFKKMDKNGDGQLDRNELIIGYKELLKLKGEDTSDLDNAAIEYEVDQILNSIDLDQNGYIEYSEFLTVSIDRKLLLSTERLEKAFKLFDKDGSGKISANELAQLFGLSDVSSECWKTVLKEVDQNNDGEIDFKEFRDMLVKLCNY
Plasmodium falciparum protein kinase 6 (PK6, PF3D7_1337100), sequence (Q8IDW1 1-305): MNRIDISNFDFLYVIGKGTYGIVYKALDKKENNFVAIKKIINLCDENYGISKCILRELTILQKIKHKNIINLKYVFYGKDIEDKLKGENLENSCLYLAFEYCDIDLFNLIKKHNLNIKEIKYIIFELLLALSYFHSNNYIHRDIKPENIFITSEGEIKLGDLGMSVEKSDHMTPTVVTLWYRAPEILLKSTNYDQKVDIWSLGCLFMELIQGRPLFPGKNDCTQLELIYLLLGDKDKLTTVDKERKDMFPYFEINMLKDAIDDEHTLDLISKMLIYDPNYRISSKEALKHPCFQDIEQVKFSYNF
L-lactate dehydrogenase (Plasmodium falciparum (isolate CDC / Honduras)), sequence (Q27743 whole entry, looked up): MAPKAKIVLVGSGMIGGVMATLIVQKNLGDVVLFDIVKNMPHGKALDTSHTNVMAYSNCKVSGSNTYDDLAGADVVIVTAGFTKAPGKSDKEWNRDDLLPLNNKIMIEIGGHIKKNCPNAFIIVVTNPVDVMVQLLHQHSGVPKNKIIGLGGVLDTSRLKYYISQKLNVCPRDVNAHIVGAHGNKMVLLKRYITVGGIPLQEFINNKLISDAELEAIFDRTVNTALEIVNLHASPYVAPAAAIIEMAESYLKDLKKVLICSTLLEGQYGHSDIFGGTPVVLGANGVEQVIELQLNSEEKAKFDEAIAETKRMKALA

For orientation: inhibition means the change of the read-out against control, counted positive when it falls. As to `O=S(=O)(Nc1cc2c(cc1OCc1ccccc1)CCN(C1CCC1)CC2)c1ccc(-c2ccc(Cl)cc2)cc1`, the growth inhibition in test [1] was 12%; in test [4], 92% (active). Moreover, the figures for the inhibition in test [2] and in test [3] were 18% and 0%, respectively. The result in test [5], in test [6], in test [7] and in test [8] was inactive.
As for `CCN(CC)CCN(Cc1ccc(-c2ccc(C(F)(F)F)cc2)cc1)C(=O)Cn1c(CCc2cccc(F)c2F)cc(=O)c2c1CCCC2`, the growth inhibition is 95% (active) in test [1] and 100% (active) in test [4]. The inhibition was 93% (active) in test [2] and 1% in test [3]. Moreover, the result in test [5], in test [6], in test [7] and in test [8] was inactive.
On to `COc1ccc(-c2ccc(NC(=O)c3cccc(F)c3)cc2)cc1CN1CCCN(C)CC1`, for which the growth inhibition in test [1] was 49%; in test [4] it was 100% (active). For the same molecule, the values for the inhibition in test [2] and in test [3] were 32% and -1%, respectively. Moreover, the outcome in test [5], in test [6], in test [7] and in test [8] was inactive.
For `CCN(CCC1(c2ccc(Cl)c(Cl)c2)CN(C(=O)c2cc(OC)c(OC)c(OC)c2)CCO1)[C@@H]1C[C@@H]2c3ccccc3C[C@@H]21` (stereo not given in full), the growth inhibition in test [1] is 65% (active); in test [4], 80% (active). Further, the inhibition in test [2] was 26%; in test [3] it was -4%. The outcome in test [5], in test [6], in test [7] and in test [8] was inactive.
Regarding `Cc1ccc(-n2cc(CNCCc3ncc(C)[nH]3)c(-c3ccc(F)cc3)n2)cc1`, the growth inhibition is 12% in test [1] and 86% (active) in test [4]. The inhibition in test [2] is 15%; in test [3], -2%. Besides, the result in test [5], in test [6], in test [7] and in test [8] was inactive.
Take `NC(=O)c1cccc(CNC(=O)NC[C@H]2CN(Cc3ccc(Cl)c(Cl)c3)CCO2)c1`: the growth inhibition in test [1] is 65% (active); in test [4], 98% (active). Besides, the inhibition in test [2] was -3%; in test [3], 1%. Also, the outcome in test [5], in test [6], in test [7] and in test [8] was inactive.
In the case of `Cc1c(OC(C)C)nc2ccccc2c1C(=O)N[C@H](c1cccc(F)c1)C1CC1`, the growth inhibition is 34% in test [1] and 83% (active) in test [4]. Besides, the inhibition in test [2] was 6%; in test [3] it was 3%. Also, the outcome in test [5], in test [6], in test [7] and in test [8] was inactive.
Consider `COc1ccc(CNCc2cccc(-c3ccc(-c4nc5ccccc5[nH]4)cc3)c2)cc1`, for which the growth inhibition in test [1] was 60% (active); in test [4] it was 101% (active). The inhibition was 22% in test [2] and 2% in test [3]. Moreover, the result in test [5], in test [6], in test [7] and in test [8] was inactive.
For `O=C(NCCCCN1CCC(c2ccc3c(c2OCC2COCO2)CCCC3)CC1)c1ccc(-c2ccc(C(F)(F)F)cc2)cc1` (stereo not given), the growth inhibition in test [1] is 45%; in test [4], 99% (active). Besides, the figures for the inhibition in test [2] and in test [3] were 91% (active) and -2%, respectively. The outcome in test [5], in test [6], in test [7] and in test [8] was inactive.
For `Cc1ccc(Nc2nc(C)cc(Nc3cccc(C#N)c3)n2)cc1`, the growth inhibition in test [1] was 96% (active); in test [4], 101% (active). The inhibition in test [2] is 14%; in test [3], 4%. For the same molecule, the result in test [5], in test [6], in test [7] and in test [8] was inactive.
Turning to `CCOc1ccc(NC(=O)c2cccc(CN3CCCN(Cc4cccc(O)c4)CC3)c2)cc1`, the results for the growth inhibition in test [1] and in test [4] were 23% and 95% (active), respectively. The inhibition in test [2] is 22%; in test [3] it was 0%. Besides, the outcome in test [5], in test [6], in test [7] and in test [8] was inactive.
For `Cc1cc(N2CCCN(C)CC2)nc(Nc2ccc(Cl)cc2)n1`, the growth inhibition in test [1] was 11%; in test [4], 96% (active). Besides, the inhibition is 8% in test [2] and 1% in test [3]. Moreover, the outcome in test [5], in test [6], in test [7] and in test [8] was inactive.
Consider `COc1cc(F)c2ncc(Cl)c([C@@H](O)CN3CCC(NCc4cc5c(cn4)OCCO5)CC3)c2c1`, for which the growth inhibition in test [1] was 100% (active); in test [4], 101% (active). Besides, the inhibition in test [2] was 11%; in test [3], 2%. In addition, the result in test [5], in test [6], in test [7] and in test [8] was inactive.
As to `CC(=O)Nc1ccc(S(=O)(=O)Nc2c(C)cc(Cc3cnc(N)nc3N)cc2C)cc1`, the values for the growth inhibition in test [1] and in test [4] were -1% and 94% (active), respectively. Besides, the inhibition in test [2] is 6%; in test [3], 5%. The result in test [5], in test [6], in test [7] and in test [8] was inactive.
Take `Cc1nc(-c2cccc(C(=O)Nc3cnc4ccccc4c3)c2)no1`: the growth inhibition in test [1] is 12%; in test [4] it was 85% (active). Besides, the inhibition in test [2] was 15%; in test [3], -10%. In addition, the outcome in test [5], in test [6], in test [7] and in test [8] was inactive.
As for `O=S(=O)(Nc1cc2c(cc1OCCCN1CCCCC1)CCNCC2)c1ccc(-c2ccc(Cl)cc2)cc1`, the results for the growth inhibition in test [1] and in test [4] were 19% and 100% (active), respectively. Further, the figures for the inhibition in test [2] and in test [3] were 77% (active) and 2%, respectively. Further, the outcome in test [5], in test [6], in test [7] and in test [8] was inactive.
On to `Cn1cnc2nc(NCCc3ccccc3)nc(NCc3cccc4ccccc34)c21`, for which the values for the growth inhibition in test [1] and in test [4] were 98% (active) and 95% (active), respectively. The results for the inhibition in test [2] and in test [3] were 16% and -2%, respectively. In addition, the outcome in test [5], in test [6], in test [7] and in test [8] was inactive.
Regarding `Nc1ccc(-c2ccc3ccnc(N)c3c2)cn1`, the growth inhibition in test [1] was 100% (active); in test [4], 101% (active). For the same molecule, the inhibition in test [2] was 43%; in test [3], 3%. For the same molecule, the result in test [5], in test [6], in test [7] and in test [8] was inactive.
In the case of `Cn1c(N)c(C(=O)CSc2nnc(-c3cccs3)n2Cc2ccccc2)c(=O)n(C)c1=O`, the growth inhibition in test [1] is 68% (active); in test [4] it was 85% (active). For the same molecule, the inhibition in test [2] was -13%; in test [3], -3%. Moreover, the outcome in test [5], in test [6], in test [7] and in test [8] was inactive.
Take `CCOC(=O)c1c(CCc2ccc(C(F)(F)F)cc2)nc2c(c1-c1ccc(C(=O)N[C@@H](C)c3ccncc3)cc1)C(=O)N1CCC[C@@H]21`: the growth inhibition in test [1] is 68% (active); in test [4], 85% (active). Also, the inhibition in test [2] was -3%; in test [3], -2%. Further, the outcome in test [5], in test [6], in test [7] and in test [8] was inactive.

The record behind these values is PubChem BioAssay.
